Results as given in ChEMBL document CHEMBL3988442, “University of Dundee, Small-Polar-MMV Screening Library” (2021).
For some assays here: Entries with a potency or affinity are not part of this list.

How the values were obtained:
Parameters in all cases: scale not given: direction of the effect not stated beside the values
[1] = molecular target: Protein translocase subunit SecA (Escherichia coli (strain K12)) (UniProt P10408); assay: Assay to Identify E. coli SecA ATPase Inhibitors; assay type: functional; details: 30 µM
[2] = molecular target: T1, Ubiquitin-activating enzyme e1, putative (Leishmania donovani (strain BPK282A1)) (UniProt E9BSI1); assay: Leishmania donovani Ubiquitin Activating Enzyme (LdE1); assay type: functional; details: 30 µM
T1 sequence (whole entry): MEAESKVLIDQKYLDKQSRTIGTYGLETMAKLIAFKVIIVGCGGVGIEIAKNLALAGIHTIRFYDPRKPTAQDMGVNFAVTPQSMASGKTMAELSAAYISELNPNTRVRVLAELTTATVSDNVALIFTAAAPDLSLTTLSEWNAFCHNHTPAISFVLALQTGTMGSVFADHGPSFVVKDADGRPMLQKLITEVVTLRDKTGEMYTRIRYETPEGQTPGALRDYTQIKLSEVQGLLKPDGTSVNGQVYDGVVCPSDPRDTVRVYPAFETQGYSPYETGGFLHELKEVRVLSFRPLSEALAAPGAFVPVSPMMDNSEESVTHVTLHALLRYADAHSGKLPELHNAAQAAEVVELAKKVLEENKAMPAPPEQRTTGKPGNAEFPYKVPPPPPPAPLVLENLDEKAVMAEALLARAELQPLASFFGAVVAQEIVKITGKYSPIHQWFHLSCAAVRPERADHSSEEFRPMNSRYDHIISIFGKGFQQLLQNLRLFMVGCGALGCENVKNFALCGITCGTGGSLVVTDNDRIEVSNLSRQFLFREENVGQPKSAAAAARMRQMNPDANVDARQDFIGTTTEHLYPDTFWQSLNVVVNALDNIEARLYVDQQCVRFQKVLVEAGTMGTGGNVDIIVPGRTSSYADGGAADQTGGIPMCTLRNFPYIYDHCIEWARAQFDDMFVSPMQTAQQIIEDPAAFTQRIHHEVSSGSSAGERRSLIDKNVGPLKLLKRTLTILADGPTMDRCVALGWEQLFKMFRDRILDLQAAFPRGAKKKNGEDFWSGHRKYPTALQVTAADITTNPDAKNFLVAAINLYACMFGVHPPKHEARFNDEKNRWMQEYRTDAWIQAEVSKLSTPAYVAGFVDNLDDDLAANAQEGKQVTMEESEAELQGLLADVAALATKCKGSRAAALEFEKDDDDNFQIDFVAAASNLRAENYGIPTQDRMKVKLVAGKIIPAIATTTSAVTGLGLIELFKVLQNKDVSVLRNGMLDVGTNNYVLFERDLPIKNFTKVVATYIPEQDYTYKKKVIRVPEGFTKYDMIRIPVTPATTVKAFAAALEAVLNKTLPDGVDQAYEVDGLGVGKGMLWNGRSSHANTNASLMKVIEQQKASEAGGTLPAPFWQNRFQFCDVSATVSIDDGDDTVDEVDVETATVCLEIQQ

[3] = molecular target: Sialic acid-binding Ig-like lectin 9 (Homo sapiens) (UniProt Q9Y336); assay: Hs-Siglec9 ALPHAscreen SOP 20170721; details: 10 µM
[4] = test system: Trypanosoma cruzi; assay: Trypanosoma cruzi phosphomannomutase and mannose-1-phosphate guanylyltransferase assay; assay type: functional; details: 10 µM
[5] = molecular target: T2, Arginase-2, mitochondrial (Homo sapiens) (UniProt P78540); assay: in vitro enzyme assay to detect the production of urea directly proportional to the activity of Arginase II; assay type: functional; details: 33.3 µM; further: in the data most compounds retested in dose-response had high values
T2 sequence (whole entry): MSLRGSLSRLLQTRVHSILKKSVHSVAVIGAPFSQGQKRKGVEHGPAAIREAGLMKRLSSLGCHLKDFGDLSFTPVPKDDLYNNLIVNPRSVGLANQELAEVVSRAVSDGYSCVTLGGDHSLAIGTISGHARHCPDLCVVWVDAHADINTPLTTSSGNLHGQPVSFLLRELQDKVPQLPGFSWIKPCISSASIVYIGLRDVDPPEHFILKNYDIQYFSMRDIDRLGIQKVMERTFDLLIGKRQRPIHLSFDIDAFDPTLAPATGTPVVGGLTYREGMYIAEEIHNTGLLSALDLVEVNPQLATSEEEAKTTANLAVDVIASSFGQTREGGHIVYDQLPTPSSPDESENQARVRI

[6] = molecular target: T3, Proteasome subunit beta (Trypanosoma cruzi) (UniProt O96673); assay: Trypanosoma cruzi proteasome chymotrypsin-like activity (TcProtChymo) assay.; further: in the data most compounds retested in dose-response had high values; assay type: functional; details: 9.37 µM
T3 sequence (whole entry): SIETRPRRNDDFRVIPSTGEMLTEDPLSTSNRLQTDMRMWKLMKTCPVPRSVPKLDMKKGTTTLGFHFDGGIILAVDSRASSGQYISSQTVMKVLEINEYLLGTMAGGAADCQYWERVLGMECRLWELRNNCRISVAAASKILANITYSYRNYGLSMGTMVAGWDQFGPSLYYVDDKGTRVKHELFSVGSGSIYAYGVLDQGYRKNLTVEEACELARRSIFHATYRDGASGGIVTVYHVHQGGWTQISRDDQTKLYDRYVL

[7] = species on record: Homo sapiens; assay: To identify inhibition of the IFN signalling (Jak-Stat) pathway via expression of an eGFP reporter gene under the control of an IFN-stimulated response element (ISRE) containing MxA promoter.; assay type: functional; details: 30 µM
[8] = molecular target: T4, Tyrosyl-tRNA synthetase, putative (Trypanosoma cruzi (strain CL Brener)) (UniProt Q4DSP6); assay: Trypanosoma cruzi tyrosyl tRNA synthetase (TcYRS) _High Tyrosine SOP; assay type: functional; details: 30 µM; further: in the data most compounds retested in dose-response had high values
T4 sequence (whole entry): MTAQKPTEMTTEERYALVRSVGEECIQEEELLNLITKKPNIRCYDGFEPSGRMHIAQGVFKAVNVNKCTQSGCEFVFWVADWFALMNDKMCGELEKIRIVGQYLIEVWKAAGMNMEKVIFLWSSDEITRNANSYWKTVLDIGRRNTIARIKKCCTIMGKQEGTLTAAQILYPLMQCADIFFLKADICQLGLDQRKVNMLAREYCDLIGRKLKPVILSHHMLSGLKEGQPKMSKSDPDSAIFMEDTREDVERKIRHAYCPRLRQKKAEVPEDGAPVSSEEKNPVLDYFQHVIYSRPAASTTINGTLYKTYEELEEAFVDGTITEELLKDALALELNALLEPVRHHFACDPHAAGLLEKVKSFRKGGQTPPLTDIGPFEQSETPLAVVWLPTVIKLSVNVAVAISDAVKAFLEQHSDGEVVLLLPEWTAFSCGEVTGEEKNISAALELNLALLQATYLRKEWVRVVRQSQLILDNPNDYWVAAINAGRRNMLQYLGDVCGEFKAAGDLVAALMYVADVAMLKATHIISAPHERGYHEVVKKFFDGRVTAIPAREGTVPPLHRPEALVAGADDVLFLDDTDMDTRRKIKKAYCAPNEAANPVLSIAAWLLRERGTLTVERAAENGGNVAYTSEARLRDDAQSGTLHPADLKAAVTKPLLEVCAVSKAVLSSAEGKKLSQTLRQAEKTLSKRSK

[9] = molecular target: T4, Tyrosyl-tRNA synthetase, putative (Trypanosoma cruzi (strain CL Brener)); assay: Trypanosoma cruzi tyrosyl tRNA synthetase (TcYRS) SOP; assay type: functional; details: 30 µM
[10] = molecular target: Chromo domain-containing protein 1 (Saccharomyces cerevisiae (strain ATCC 204508 / S288c) (Baker's yeast)) (UniProt P32657); assay: ScCHD-1 Enzyme Inhibition Assay; assay type: functional; details: 30 µM; further: in the data most compounds retested in dose-response had high values
Chain of Chromo domain-containing protein 1 (Saccharomyces cerevisiae (strain ATCC 204508 / S288c) (Baker's yeast)) (P32657 whole entry, the tested form may be a part): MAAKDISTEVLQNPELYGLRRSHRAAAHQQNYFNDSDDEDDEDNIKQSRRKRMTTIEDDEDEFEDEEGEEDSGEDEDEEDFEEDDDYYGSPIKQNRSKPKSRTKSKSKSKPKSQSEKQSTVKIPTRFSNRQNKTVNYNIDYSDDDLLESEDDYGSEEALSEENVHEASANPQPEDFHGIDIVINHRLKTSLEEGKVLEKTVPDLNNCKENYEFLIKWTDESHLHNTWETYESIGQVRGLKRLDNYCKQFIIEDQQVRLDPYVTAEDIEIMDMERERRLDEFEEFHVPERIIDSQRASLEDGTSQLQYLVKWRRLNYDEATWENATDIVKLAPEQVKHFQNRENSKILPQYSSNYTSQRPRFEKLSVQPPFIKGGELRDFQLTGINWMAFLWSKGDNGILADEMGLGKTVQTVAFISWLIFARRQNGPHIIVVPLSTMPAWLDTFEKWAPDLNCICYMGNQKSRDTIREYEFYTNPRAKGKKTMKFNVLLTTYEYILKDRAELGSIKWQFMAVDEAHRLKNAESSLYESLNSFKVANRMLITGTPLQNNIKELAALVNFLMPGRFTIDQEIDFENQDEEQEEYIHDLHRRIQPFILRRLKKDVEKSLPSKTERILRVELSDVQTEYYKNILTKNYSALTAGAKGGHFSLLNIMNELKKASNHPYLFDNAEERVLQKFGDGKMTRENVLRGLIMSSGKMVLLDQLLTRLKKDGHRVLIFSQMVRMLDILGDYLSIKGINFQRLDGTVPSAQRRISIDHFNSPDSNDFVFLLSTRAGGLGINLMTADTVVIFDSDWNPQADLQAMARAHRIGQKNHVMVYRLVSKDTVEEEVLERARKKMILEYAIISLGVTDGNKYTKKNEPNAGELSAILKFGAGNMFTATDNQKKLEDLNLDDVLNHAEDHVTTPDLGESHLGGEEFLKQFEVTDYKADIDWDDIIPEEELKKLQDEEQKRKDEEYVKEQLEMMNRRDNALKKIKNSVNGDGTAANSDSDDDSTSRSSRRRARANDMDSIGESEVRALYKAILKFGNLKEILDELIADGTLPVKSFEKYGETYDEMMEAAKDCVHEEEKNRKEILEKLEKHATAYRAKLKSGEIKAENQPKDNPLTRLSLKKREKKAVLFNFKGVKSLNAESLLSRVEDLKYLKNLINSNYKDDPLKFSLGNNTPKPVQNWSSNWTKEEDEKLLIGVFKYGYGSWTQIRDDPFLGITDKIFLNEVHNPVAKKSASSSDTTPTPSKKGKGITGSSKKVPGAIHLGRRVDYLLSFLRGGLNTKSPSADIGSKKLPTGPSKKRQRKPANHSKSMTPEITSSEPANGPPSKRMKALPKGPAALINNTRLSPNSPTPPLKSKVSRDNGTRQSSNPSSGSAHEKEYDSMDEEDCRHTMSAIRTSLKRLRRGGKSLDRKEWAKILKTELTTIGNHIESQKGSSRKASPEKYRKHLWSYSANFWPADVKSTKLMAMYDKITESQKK

Chain of Sialic acid-binding Ig-like lectin 9 (Homo sapiens) (Q9Y336 whole entry): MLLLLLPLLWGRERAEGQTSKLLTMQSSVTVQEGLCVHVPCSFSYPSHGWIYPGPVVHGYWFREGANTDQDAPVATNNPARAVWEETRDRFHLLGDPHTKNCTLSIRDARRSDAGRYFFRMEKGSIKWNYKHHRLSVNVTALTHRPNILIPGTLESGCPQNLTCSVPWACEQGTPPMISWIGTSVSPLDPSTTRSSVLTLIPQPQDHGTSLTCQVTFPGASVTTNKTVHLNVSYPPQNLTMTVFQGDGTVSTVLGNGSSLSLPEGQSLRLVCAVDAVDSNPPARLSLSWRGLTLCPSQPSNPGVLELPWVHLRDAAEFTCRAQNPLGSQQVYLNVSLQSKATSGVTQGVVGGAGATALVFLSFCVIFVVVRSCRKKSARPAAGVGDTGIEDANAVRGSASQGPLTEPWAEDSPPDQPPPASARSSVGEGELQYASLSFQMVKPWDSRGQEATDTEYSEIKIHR
Chain of Protein translocase subunit SecA (Escherichia coli (strain K12)) (P10408 whole entry): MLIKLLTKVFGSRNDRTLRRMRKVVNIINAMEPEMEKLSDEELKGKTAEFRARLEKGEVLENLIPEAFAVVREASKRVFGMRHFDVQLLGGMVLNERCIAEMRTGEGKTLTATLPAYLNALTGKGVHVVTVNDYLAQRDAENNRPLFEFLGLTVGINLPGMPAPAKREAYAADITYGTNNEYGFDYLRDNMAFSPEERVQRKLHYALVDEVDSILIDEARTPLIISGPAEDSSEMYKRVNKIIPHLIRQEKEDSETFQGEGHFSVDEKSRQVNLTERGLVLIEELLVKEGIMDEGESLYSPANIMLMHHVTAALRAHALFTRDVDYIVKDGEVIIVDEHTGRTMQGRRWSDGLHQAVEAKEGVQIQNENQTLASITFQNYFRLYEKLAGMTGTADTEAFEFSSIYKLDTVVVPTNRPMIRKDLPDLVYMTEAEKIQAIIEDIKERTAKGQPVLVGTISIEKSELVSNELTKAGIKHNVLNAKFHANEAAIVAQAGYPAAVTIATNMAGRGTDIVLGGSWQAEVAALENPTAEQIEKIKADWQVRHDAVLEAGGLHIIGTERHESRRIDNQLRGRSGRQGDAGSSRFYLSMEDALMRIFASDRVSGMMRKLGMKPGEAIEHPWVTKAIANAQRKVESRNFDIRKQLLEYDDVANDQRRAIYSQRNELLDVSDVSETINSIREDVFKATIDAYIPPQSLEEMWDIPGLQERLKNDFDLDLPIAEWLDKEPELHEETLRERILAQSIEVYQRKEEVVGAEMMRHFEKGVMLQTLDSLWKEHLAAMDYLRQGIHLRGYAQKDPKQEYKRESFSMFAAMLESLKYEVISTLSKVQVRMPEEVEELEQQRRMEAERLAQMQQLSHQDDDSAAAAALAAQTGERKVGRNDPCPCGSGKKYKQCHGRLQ

Compound	Percent Effect [1] [%]	Percent Effect [2] [%]	Percent Effect [3] [%]	Percent Effect [4] [%]	Percent Effect [5] [%]	Percent Effect [6] [%]	Percent Effect [7] [%]	Percent Effect [8] [%]	Percent Effect [9] [%]	Percent Effect [10] [%]
COCCN1CCN(Cc2cccc(C(=O)N(C)C)c2)CC1C (stereo not given)	-1.22	18.7	-4.75	-1.61	2.66	7.72	6.69	3.68	7.69	-8.7
Cc1cccnc1C(=O)N1CCCC(c2[nH]ncc2S(C)(=O)=O)C1 (stereo not given)	-0.892	4	0.0565	-4.54	3.1	0.985	20	5.29	7.5	-20.1
c1ccc(C(OCCNC2CCc3ncnn3C2)c2ccccc2)cc1 (stereo not given)	-5.97	10.4	5.43	5.41	-4.3	0.526	-3.8	0.98	18.8	-13.3
Cc1cncc(C2CCCN(C(=O)c3ccc(C)[nH]c3=O)C2)n1 (stereo not given)	-4.08	20	0.301	1.58	-1.33	18.4	-10.4	5.29	17.5	-23.9
COCCN1CC[C@]2(CN(C(=O)c3cccs3)C[C@H]2C)C1=O	0.25	1.3	1.96	-0.938	-0.457	9.7	0.303	0.966	0	0.0651
Cc1ccc(CNC(=O)N2CCN(Cc3ccsc3)CC2)n1C	-3.87	2.67	-1.44	-5.42	-5.76	14.5	15.6	2.63	-17.9	-19.4
CN1CCN(c2ncnc3c2c(C(=O)NC2CC2)c2ccccn23)CC1	-0.824	-6.49	1.78	-5.16	3.24	-2.56	0.0174	-1.58	0	-13.6
CC(c1cccc(S(N)(=O)=O)c1)N(C)CCOc1ccccc1 (stereo not given)	-0.74	-15.6	10.5	-4.48	-5.12	2.1	14.4	-1.96	-2.35	1.25
COC[C@@H]1CC[C@H]2[C@H](CCN2S(=O)(=O)c2ccc(F)cc2)O1	-2.35	6.49	-4.91	-3.02	-0.405	12.1	11.2	4.74	7.69	-2.82
Cc1ccc(-c2nc(CN3CCc4c(ncn4C)C3)cs2)o1	-4.38	2.56	-16.5	11.9	-6.56	24.3	2.62	11	18.1	37.3
CC(=O)N1CCC2(CCCN(Cc3ccc(Cl)c(C(F)(F)F)c3)C2)C1 (stereo not given)	-6.95	3.9	-5.84	1.07	-1.22	1.15	-5.5	-8.95	10.3	0.22
Cc1c[nH]nc1C1CCCCN1C(=O)Cn1cc(Cl)cn1 (stereo not given)	-0.928	14.7	-3.24	-2.96	3.1	15.1	7.7	3.17	10	-20.3
COC[C@@]12CC[C@@H](N3CCOCC3)C[C@H]1CCN(c1ncccn1)C2	-6.56	13.5	17.1	6.5	19.9	14.7	0.0489	4.79	12.2	88.3
CCC1=N[C@@]2(CC[C@@H]3CN(C(=O)NCc4ccccc4)C[C@@H]32)C(=O)N1	-4.85	3.9	-3.04	1.66	-4.86	4.33	-16.6	5.79	5.13	-0.556
COCCNC(=O)c1cc(S(=O)(=O)N2CCCCC2)cs1	-1.54	0	-4.58	-1.07	1.05	14.6	19.3	0.532	2.44	2.87
Cc1ccc(-c2nnc(CNCCn3cc(C)cn3)o2)cc1	0.127	7.79	7.81	-0.56	1.02	6.67	-6.58	4.9	11.8	-4.71
CC(C)(C)c1nnc(CN2CCOC(Cn3cncn3)C2)o1 (stereo not given)	-3.4	17.9	1.77	9.67	-6.56	4.18	8.6	4.31	18.1	-4.15
CC(C)N(C)CC(=O)N1CCCC(c2ccc(C(=O)O)cc2)C1 (stereo not given)	-7.71	5.41	3.58	8.44	-1.05	1.71	-11.9	7.98	17.1	-2.58
Cc1cccc(CN2C[C@@H]3COC[C@]3(CNC(=O)c3ccsc3)C2)n1	-7.55	9.09	-4.17	1.27	-3.64	22.3	-5.86	7.89	12.8	108
O=C(NCCOc1ccc2c(c1)CCC2)N1CCS(=O)(=O)CC1	-6.68	2.56	-7.49	-1.78	-0.82	1.28	23.2	-1.44	-1.21	-2.29
COc1ccc(F)cc1CN1CCCC(c2cc(C(N)=O)[nH]n2)C1 (stereo not given)	-3.96	5.33	5.92	1.81	-2.22	1.61	8.51	3.68	5.13	-9.49
CCCc1noc(CN2CCCC2c2c(C)nn(C)c2OC)n1 (stereo not given)	-8.89	-2.67	-1.2	-1.61	3.1	2.29	9.23	-2.63	-2.56	-6.05
CC(C)NC(=O)Nc1ccc(CNCc2cccc(OC(F)F)c2)cc1	-3.77	10.4	-3.29	-2.98	-10	24	25.1	4.9	7.06	-10.9
